In PubChem BioAssay (EPA / NIEHS):
The source made the active and inactive calls. Rule for the calls: active = hit-call score of the fitted dose curve at least 0.9, where 1 is the maximum; inactive = score below 0.9.

These molecules were tested on TIMP1, TIMP1 (gene 7076) (assay: LTEA_HepaRG_TIMP1: Life Technologies and Expression Analysis (LTEA) Assay for TIMP1 using HepaRG (AID 2283534;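 for outcome: TaqMan qRT-PCR signal normalized to ACTB GAPDH and POLR2A housekeeping genes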)). Conditions: mRNA level, 48 h; actives raise or lower the signal.
Procedure, shortened: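 We dosed human liver HepaRG cultures for 48 hours with up to 100 uM test chemical and measured TIMP1 expression by qRT-PCR. Activity in either direction is fitted relative to the 0.5% DMSO vehicle.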

`c1cc2ccc3cccc4ccc(c1)c2c34` was tested. Which outcome did it give?
Its outcome is “inactive”.

With `CCSC(=O)N(CC)C1CCCCC1` as the molecule, how does the outcome read?
The outcome was “inactive”.

For `CC(C)(c1ccccc1)c1ccc(O)cc1`, which outcome is on record?
The outcome was “inactive”.

For `CCOP(=S)(OCC)SCSC(C)(C)C`, which outcome is on record?
The outcome was “inactive”.

How did the outcome turn out when `CCOC(=O)C(O)(c1ccc(Cl)cc1)c1ccc(Cl)cc1` was run?
The outcome was “inactive”.

With `Nc1ccc(-c2ccc(N)cc2)cc1` as the molecule, how does the outcome read?
The outcome was “inactive”.

With `COS(=O)(=O)OC` as the molecule, how does the outcome read?
The outcome was “inactive”.

With `CCCCCCCCCC[N+](C)(C)CCCCCCCCCC` as the molecule, how does the AC50 read?
Its AC50 is 10.3 µM (active).

For `O=C(O)C(F)(F)C(F)(F)C(F)(F)C(F)(F)C(F)(F)C(F)(F)C(F)(F)C(F)(F)C(F)(F)F`, which AC50 is on record?
The AC50 was 91.7 µM (active).

Which outcome does the source give for `Cc1cccc(C)c1N` here?
The outcome was “inactive”.

Which outcome does the source give for `CCCCCCCCCc1ccc(O)cc1` here?
The outcome was “inactive”.

For `O=NN(c1ccccc1)c1ccccc1`, which outcome is on record?
Its outcome is “inactive”.

With `CCCCCCCCOC(=O)c1ccccc1C(=O)OCCCCCCCC` as the molecule, how does the outcome read?
The outcome was “inactive”.

How did the outcome turn out when `Oc1ccc(C(c2ccc(O)cc2)(C(F)(F)F)C(F)(F)F)cc1` was run?
Its outcome is “inactive”.

How did the outcome turn out when `O=C(O)C(F)(F)C(F)(F)C(F)(F)C(F)(F)C(F)(F)F` was run?
Its outcome is “inactive”.

With `NS(=O)(=O)C(F)(F)C(F)(F)C(F)(F)C(F)(F)C(F)(F)C(F)(F)C(F)(F)C(F)(F)F` as the molecule, how does the AC50 read?
The AC50 was 12.4 µM (active).

With `O=S(=O)(O)C(F)(F)C(F)(F)C(F)(F)C(F)(F)F` as the molecule, how does the outcome read?
The outcome was “inactive”.

How did the outcome turn out when `CC1=C2C[C@H]3[C@@H](CC=C4C[C@@H](O)CC[C@@]43C)[C@@H]2CC[C@]12O[C@@H]1C[C@H](C)CN[C@H]1[C@H]2C` was run?
The outcome was “inactive”.

`CCC(C)(c1ccc(O)cc1)c1ccc(O)cc1` was tested. Which outcome did it give?
The outcome was “inactive”.

`CN(C)c1nc(=O)n(C2CCCCC2)c(=O)n1C` was tested. Which outcome did it give?
Its outcome is “inactive”.

Which outcome does the source give for `Cc1ccccc1O` here?
Its outcome is “inactive”.

Which outcome does the source give for `C=CC(N)=O` here?
The outcome was “inactive”.

`Cc1cccc([N+](=O)[O-])c1` was tested. Which outcome did it give?
Its outcome is “inactive”.

How did the outcome turn out when `Cc1ccc(O)c(C)c1` was run?
Its outcome is “inactive”.

For `CN(C)CCO`, which outcome is on record?
Its outcome is “inactive”.

With `O=C(N[C@H]1CN2CCC1CC2)c1cc2ccoc2cn1` as the molecule, how does the outcome read?
The outcome was “inactive”.

Which outcome does the source give for `O=S(=O)(O)C(F)(F)C(F)(F)C(F)(F)C(F)(F)C(F)(F)C(F)(F)F` here?
Its outcome is “inactive”.

For `Cc1cc(-c2ccc(N)c(C)c2)ccc1N`, which outcome is on record?
Its outcome is “inactive”.

With `c1ccc(-c2ccccc2)cc1` as the molecule, how does the outcome read?
Its outcome is “inactive”.

How did the outcome turn out when `C1CC2OC2CC1C1CO1` (centres undefined) was run?
Its outcome is “inactive”.

`Cc1ccccc1CO[C@@H]1C[C@@]2(C(C)C)CC[C@]1(C)O2` was tested. Which outcome did it give?
The outcome was “inactive”.

`CCC(C)c1cc([N+](=O)[O-])cc([N+](=O)[O-])c1O` (centres undefined) was tested. Which AC50 did it give?
The AC50 was 2.51 µM (active).

These molecules were tested on Tumor necrosis factor receptor 1 (TNFRSF1A), TNFRSF1A (gene 7132) (assay: LTEA_HepaRG_TNFRSF1A: Life Technologies and Expression Analysis (LTEA) Assay for Tumor necrosis factor receptor 1 (TNFRSF1A) using HepaRG (AID 2283535)). Conditions: mRNA level, 48 h; actives raise or lower the signal.
Procedure, shortened: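 Expression of TNFRSF1A in human HepaRG liver cells was measured by qRT-PCR 48 h after chemical dosing (maximum 100 uM). Bidirectional curve fitting used 0.5% DMSO as baseline.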

For `c1cc2ccc3cccc4ccc(c1)c2c34`, which outcome is on record?
Its outcome is “inactive”.

With `CCSC(=O)N(CC)C1CCCCC1` as the molecule, how does the outcome read?
The outcome was “inactive”.

`CC(C)(c1ccccc1)c1ccc(O)cc1` was tested. Which outcome did it give?
Its outcome is “inactive”.

How did the outcome turn out when `CCOP(=S)(OCC)SCSC(C)(C)C` was run?
Its outcome is “inactive”.

With `CCOC(=O)C(O)(c1ccc(Cl)cc1)c1ccc(Cl)cc1` as the molecule, how does the outcome read?
Its outcome is “inactive”.

How did the outcome turn out when `Nc1ccc(-c2ccc(N)cc2)cc1` was run?
Its outcome is “inactive”.

How did the outcome turn out when `COS(=O)(=O)OC` was run?
Its outcome is “inactive”.

With `CCCCCCCCCC[N+](C)(C)CCCCCCCCCC` as the molecule, how does the AC50 read?
Its AC50 is 79.3 µM (active).

With `O=C(O)C(F)(F)C(F)(F)C(F)(F)C(F)(F)C(F)(F)C(F)(F)C(F)(F)C(F)(F)C(F)(F)F` as the molecule, how does the AC50 read?
Its AC50 is 78 µM (active).

Which outcome does the source give for `Cc1cccc(C)c1N` here?
The outcome was “inactive”.

How did the outcome turn out when `CCCCCCCCCc1ccc(O)cc1` was run?
The outcome was “inactive”.

How did the AC50 turn out when `O=NN(c1ccccc1)c1ccccc1` was run?
The AC50 was 80.2 µM (active).

How did the outcome turn out when `CCCCCCCCOC(=O)c1ccccc1C(=O)OCCCCCCCC` was run?
The outcome was “inactive”.

For `Oc1ccc(C(c2ccc(O)cc2)(C(F)(F)F)C(F)(F)F)cc1`, which outcome is on record?
Its outcome is “inactive”.

For `O=C(O)C(F)(F)C(F)(F)C(F)(F)C(F)(F)C(F)(F)F`, which outcome is on record?
Its outcome is “inactive”.

Which AC50 does the source give for `NS(=O)(=O)C(F)(F)C(F)(F)C(F)(F)C(F)(F)C(F)(F)C(F)(F)C(F)(F)C(F)(F)F` here?
The AC50 was 29.4 µM (active).

For `O=S(=O)(O)C(F)(F)C(F)(F)C(F)(F)C(F)(F)F`, which outcome is on record?
Its outcome is “inactive”.

`CC1=C2C[C@H]3[C@@H](CC=C4C[C@@H](O)CC[C@@]43C)[C@@H]2CC[C@]12O[C@@H]1C[C@H](C)CN[C@H]1[C@H]2C` was tested. Which outcome did it give?
Its outcome is “inactive”.

With `CCC(C)(c1ccc(O)cc1)c1ccc(O)cc1` as the molecule, how does the outcome read?
Its outcome is “inactive”.

With `CN(C)c1nc(=O)n(C2CCCCC2)c(=O)n1C` as the molecule, how does the outcome read?
The outcome was “inactive”.

Which outcome does the source give for `Cc1ccccc1O` here?
Its outcome is “inactive”.

With `C=CC(N)=O` as the molecule, how does the outcome read?
The outcome was “inactive”.

With `Cc1cccc([N+](=O)[O-])c1` as the molecule, how does the outcome read?
The outcome was “inactive”.

How did the outcome turn out when `Cc1ccc(O)c(C)c1` was run?
The outcome was “inactive”.

`CN(C)CCO` was tested. Which outcome did it give?
The outcome was “inactive”.

`O=C(N[C@H]1CN2CCC1CC2)c1cc2ccoc2cn1` was tested. Which outcome did it give?
Its outcome is “inactive”.

For `O=S(=O)(O)C(F)(F)C(F)(F)C(F)(F)C(F)(F)C(F)(F)C(F)(F)F`, which outcome is on record?
The outcome was “inactive”.

With `Cc1cc(-c2ccc(N)c(C)c2)ccc1N` as the molecule, how does the outcome read?
The outcome was “inactive”.

With `c1ccc(-c2ccccc2)cc1` as the molecule, how does the outcome read?
Its outcome is “inactive”.

With `C1CC2OC2CC1C1CO1` (centres undefined) as the molecule, how does the outcome read?
The outcome was “inactive”.

`Cc1ccccc1CO[C@@H]1C[C@@]2(C(C)C)CC[C@]1(C)O2` was tested. Which outcome did it give?
Its outcome is “inactive”.

With `CCC(C)c1cc([N+](=O)[O-])cc([N+](=O)[O-])c1O` (centres undefined) as the molecule, how does the AC50 read?
Its AC50 is 4.74 µM (active).
